Bioassay records deposited in PubChem by several laboratories.
Beta apoptosis: beta cell apoptosis inhibition; INS-1E cytokine-induced death, ATP luminescence, 48 h; percent of positive-control rescue, neutral wells zero; protection from apoptosis, % (concentration not given with the values); 300,000 tested, 0.8% active;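 active = Every replicate reaches about 75%, or at least half do and their mean reaches it too, limit read from the data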;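 also: 0% = cytokine-treated negative control wells and 100% = positive control rescue; higher means more ATP so stronger rescue from cytokine killing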
CSC inhib: blocks cancer stem cells; inhibition, % at 7.5 µM; 300,000 tested, 1.1% active; cancer stem cell-like cells viability, luminescence; in the data active = inhibition above about 75%; tested in HMLE shEcad cells
MPTP inh: blocks calcium-induced mitochondrial swelling; isolated mouse mitochondria, Ca2+ swelling absorbance, 30 min; AID 602449; 360,000 tested, 1.4% active; inhibition, % at 10 µM;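 active = inhibition of 50% or more, scaled per plate between neutral and stimulator controls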;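 also: 0% = DMSO wells given calcium and 100% = 1 mM EGTA wells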
Mdm2 MdmX PPI: disrupts the human Mdm2-MdmX interaction; AID 485346; O15151+Q00987; 330,000 tested, 3% active; SaOS-2 split-luciferase Mdm2/MdmX complementation, luminescence; inhibition, % at 8 µM;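 active = inhibition of at least 50% at 8 µM in the primary screen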
Target sequence (O15151 whole entry, looked up): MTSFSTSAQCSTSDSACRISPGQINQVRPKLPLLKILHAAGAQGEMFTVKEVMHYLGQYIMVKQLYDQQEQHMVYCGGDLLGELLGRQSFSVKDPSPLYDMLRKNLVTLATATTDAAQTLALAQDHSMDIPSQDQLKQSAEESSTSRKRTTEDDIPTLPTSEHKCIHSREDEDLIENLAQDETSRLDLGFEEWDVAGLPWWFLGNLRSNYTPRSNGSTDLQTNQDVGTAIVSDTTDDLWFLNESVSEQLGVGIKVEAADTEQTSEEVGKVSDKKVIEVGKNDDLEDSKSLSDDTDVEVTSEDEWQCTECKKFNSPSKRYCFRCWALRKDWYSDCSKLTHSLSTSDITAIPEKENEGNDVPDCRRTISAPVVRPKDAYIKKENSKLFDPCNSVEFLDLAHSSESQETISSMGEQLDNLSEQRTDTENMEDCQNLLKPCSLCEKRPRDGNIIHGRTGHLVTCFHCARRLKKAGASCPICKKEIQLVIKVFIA
Target sequence (Q00987 whole entry, looked up): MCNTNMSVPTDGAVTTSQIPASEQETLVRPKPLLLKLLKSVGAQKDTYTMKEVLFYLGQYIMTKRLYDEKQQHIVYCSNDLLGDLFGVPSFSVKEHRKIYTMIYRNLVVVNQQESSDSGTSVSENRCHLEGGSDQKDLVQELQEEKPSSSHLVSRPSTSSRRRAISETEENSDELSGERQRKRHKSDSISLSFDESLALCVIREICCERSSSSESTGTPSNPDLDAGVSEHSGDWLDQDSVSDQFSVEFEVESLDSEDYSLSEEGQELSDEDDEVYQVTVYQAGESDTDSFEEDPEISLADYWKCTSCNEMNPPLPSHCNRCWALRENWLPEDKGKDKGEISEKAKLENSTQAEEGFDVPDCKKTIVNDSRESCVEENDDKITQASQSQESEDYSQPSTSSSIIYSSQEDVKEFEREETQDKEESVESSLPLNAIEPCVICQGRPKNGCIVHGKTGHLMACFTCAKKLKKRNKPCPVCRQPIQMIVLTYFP
Calb FLC: affects C. albicans growth with fluconazole; C. albicans CaCi-2 (fluconazole-resistant clinical isolate) + fluconazole, Alamar Blue growth, 48 h; growth inhibition, % (concentration not given with the values); 300,000 tested, 0.57% active; AID 1979;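 active = growth inhibition above about 58% in most replicates, limit read from the data, passing the limit was not always enough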;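 also: all wells also contain fluconazole at 8 µg/ml as a sub-toxic cotreatment; 0% = median of DMSO wells and 100% = median of geldanamycin control wells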
MPTP counter: mitochondrial membrane potential, counter-screen; inhibition, % at 10 µM; 5,000 tested, 78% active; AID 624504; shares compounds with MPTP inh; isolated mitochondria, Rhodamine 123 fluorescence; in the data active = inhibition above about 22%;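 also: 0% = DMSO vehicle and 100% = positive control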
The depositor's hits bear a star; ! = repeats disagree. Most compounds without a hit are left out; they make up all but 4.8% or so of the library.

What do the screens show for `COc1cccc(NC(=O)Nc2ccc(CC(=O)O)cc2)c1`?
Beta apoptosis: 0; MPTP inh: 0; Mdm2 MdmX PPI: -32; Calb FLC: 9

Results for O=C(CSc1nc2ccccc2[nH]1)NC1CCCc2ccccc21 (stereo not given) ?
CSC inhib: 3; MPTP inh: 0; Mdm2 MdmX PPI: 44; Calb FLC: 11

Results for CCCCCCCCCS(=O)(=O)N/N=C/c1cccc([N+](=O)[O-])c1 ?
Beta apoptosis: -11; CSC inhib: 24; MPTP inh: 64*; Mdm2 MdmX PPI: 14; Calb FLC: -9; MPTP counter: 61*

What do the screens show for `O=C(N/N=C/c1cc(Cl)cc(Cl)c1O)c1ccncc1`?
Beta apoptosis: 51; CSC inhib: 9; MPTP inh: 7; Mdm2 MdmX PPI: 34; Calb FLC: 2

How did O=C1c2ccccc2C(=O)C1c1ccccn1 do in these assays?
Beta apoptosis: 1; CSC inhib: 10; MPTP inh: 1; Mdm2 MdmX PPI: -7; Calb FLC: 7

How did COC(=O)c1ccc2c(=O)n(CCCCCC(=O)O)c(=O)[nH]c2c1 do in these assays?
Beta apoptosis: -2; CSC inhib: 3; MPTP inh: -1; Mdm2 MdmX PPI: -22; Calb FLC: -10

Results for O=S1(=O)c2cccc3cccc(c23)N1Cc1nnc(-c2ccccc2Br)o1 ?
Beta apoptosis: 0; CSC inhib: 15; MPTP inh: 76*; Mdm2 MdmX PPI: 19; Calb FLC: 7; MPTP counter: 47*

How did NC(=O)NC(=O)COC(=O)c1sc2ccccc2c1Cl do in these assays?
Beta apoptosis: 7; CSC inhib: -5; MPTP inh: 2; Mdm2 MdmX PPI: 8; Calb FLC: 0

How did Cc1cc(C(=O)COC(=O)C2=NNC(=O)CC2)c(C)n1-c1ccccc1 do in these assays?
MPTP inh: -2; Mdm2 MdmX PPI: 23; Calb FLC: -14

Results for CC(=O)c1ccc(OCC(=O)c2cc(C)n(-c3ccc4c(c3)OCO4)c2C)cc1 ?
Beta apoptosis: 62; CSC inhib: 1; MPTP inh: 80*; Mdm2 MdmX PPI: 21; Calb FLC: 6; MPTP counter: 85*

How did COc1ccccc1CCC(=O)N(C)CC(=O)Nc1ccc(F)cc1 do in these assays?
Beta apoptosis: 4; CSC inhib: 7; MPTP inh: 0; Mdm2 MdmX PPI: 13; Calb FLC: 9

What do the screens show for `CC1(C)SC(=S)N(NC(=O)Nc2ccccc2)C1N(O)C(=O)Nc1ccccc1` (stereo not given)?
Beta apoptosis: 0; CSC inhib: 12; MPTP inh: 58*; Mdm2 MdmX PPI: -6; Calb FLC: -4; MPTP counter: 70*

Results for N#C/C(=C(/O)CN1CCN(c2ccccc2F)CC1)c1nc(-c2ccc(Cl)cc2)cs1 ?
Beta apoptosis: 22; CSC inhib: 35; MPTP inh: 58*; Mdm2 MdmX PPI: 9; Calb FLC: -1; MPTP counter: 71*

How did COC(=O)c1ccc(NC(=O)Nc2ccc(F)cc2F)cc1 do in these assays?
Beta apoptosis: 0; MPTP inh: 86*; Mdm2 MdmX PPI: -61; Calb FLC: -18; MPTP counter: 96*

How did O=C(O)c1cc(Cl)n[nH]c1=O do in these assays?
MPTP inh: 0

What do the screens show for `CC(=O)N1CCN(C(=O)c2cccc(S(=O)(=O)N3c4ccccc4CC3C)c2)CC1` (stereo not given)?
Beta apoptosis: -6; CSC inhib: 4; MPTP inh: 1; Mdm2 MdmX PPI: 9

Results for COc1cccc(C(=O)NNC2=C(C(=O)C(F)(F)F)CCC2)c1 ?
Beta apoptosis: 1; CSC inhib: 24; MPTP inh: 63*; Mdm2 MdmX PPI: 23; Calb FLC: -27; MPTP counter: 45*

What do the screens show for `CC(C)(CNC(=S)NCCc1ccccc1)CNC(=S)NCCc1ccccc1`?
MPTP inh: 80*; Calb FLC: 5; MPTP counter: 85*

What do the screens show for `O=C(Nc1ccc(Cl)cc1)c1csc([C@@H]2O[C@H](CO)[C@@H](O)[C@H]2O)n1`?
MPTP inh: -2

Results for O=C(Nc1nc(-c2ccc(Cl)s2)cs1)c1ccncc1 ?
Beta apoptosis: 10; CSC inhib: 11; MPTP inh: 62*; Mdm2 MdmX PPI: 9; Calb FLC: -37; MPTP counter: 63*

How did CN(c1cccc(NC(=O)c2ccc(Cl)c(S(=O)(=O)N3CCOCC3)c2)c1)S(C)(=O)=O do in these assays?
Beta apoptosis: -2; CSC inhib: -5; MPTP inh: 1; Mdm2 MdmX PPI: 32; Calb FLC: 21

What do the screens show for `CC(=O)c1cccc(NC(=S)NCCCCc2ccccc2)c1`?
Beta apoptosis: -1; MPTP inh: 68*; Mdm2 MdmX PPI: 1; Calb FLC: -31; MPTP counter: 81*

Results for C=CCc1cc(Cl)ccc1OC(=O)Nc1cccc(Cl)c1 ?
Beta apoptosis: 3; CSC inhib: 24; MPTP inh: 93*; Mdm2 MdmX PPI: 9; Calb FLC: -10; MPTP counter: 97*

How did Cc1ccccc1Oc1ccc2c(c1)[C@@H]1C[C@H]3[C@@H](C(=O)N1CC2)[C@H](C)ON3C do in these assays?
MPTP inh: 0

What do the screens show for `COC(=O)c1ccc(NC(=S)NCCc2cccc(C)c2)cc1`?
Beta apoptosis: 2; MPTP inh: 88*; Mdm2 MdmX PPI: 26; Calb FLC: -11; MPTP counter: 91*

How did CCOC(=O)c1ccc(NC(=O)Nc2nc3ccccc3s2)cc1 do in these assays?
MPTP inh: 83*; MPTP counter: 91*

How did CCN(CC)S(=O)(=O)c1ccc(O)c(C(=O)OCC(=O)Nc2ccc(OC(F)(F)F)cc2)c1 do in these assays?
Beta apoptosis: -2; CSC inhib: 12; MPTP inh: 102*; Mdm2 MdmX PPI: 20; Calb FLC: 6; MPTP counter: 84*

What do the screens show for `C#CCNC(=O)C[C@@H]1C[C@@]2(C(=O)OCC)CCC=C2N(Cc2ccc(Cl)cc2Cl)C1=O`?
MPTP inh: 1

What do the screens show for `COc1ccc(C2CC=C(C(C)=O)CN2S(=O)(=O)c2ccc(C)cc2)cc1` (stereo not given)?
MPTP inh: 0

How did O=C(NCC1CCCO1)/C(=C\c1cccc([N+](=O)[O-])c1)NC(=O)c1ccccc1 (stereo not given) do in these assays?
Beta apoptosis: 0; CSC inhib: -13; MPTP inh: 0; Mdm2 MdmX PPI: 17; Calb FLC: 7

Results for Cc1nn(C)c(C)c1CN(Cc1nc(CCC(C)C)no1)C(C)C ?
Beta apoptosis: 94*; CSC inhib: -1; MPTP inh: 103*; Mdm2 MdmX PPI: 1; Calb FLC: 36; MPTP counter: 93*
